Compound activity as filed in PubChem.
FLuc counter – qHTS profiling assay for firefly luciferase inhibitor/activator using purifed enzyme and Km concentrations of substrates (counterscreen for miR-21 project); Luciferin 4-monooxygenase (Photinus pyralis), P08659; purified FLuc, Km substrates, luminescence inhibition; Potency, µM (titrated, usually from 57.5 µM), usual class: inhibitors; actives 6.9% (n = 360,000); note: nearly all actives have a fitted effect of over 55% in size
Target sequence (P08659 whole entry, looked up): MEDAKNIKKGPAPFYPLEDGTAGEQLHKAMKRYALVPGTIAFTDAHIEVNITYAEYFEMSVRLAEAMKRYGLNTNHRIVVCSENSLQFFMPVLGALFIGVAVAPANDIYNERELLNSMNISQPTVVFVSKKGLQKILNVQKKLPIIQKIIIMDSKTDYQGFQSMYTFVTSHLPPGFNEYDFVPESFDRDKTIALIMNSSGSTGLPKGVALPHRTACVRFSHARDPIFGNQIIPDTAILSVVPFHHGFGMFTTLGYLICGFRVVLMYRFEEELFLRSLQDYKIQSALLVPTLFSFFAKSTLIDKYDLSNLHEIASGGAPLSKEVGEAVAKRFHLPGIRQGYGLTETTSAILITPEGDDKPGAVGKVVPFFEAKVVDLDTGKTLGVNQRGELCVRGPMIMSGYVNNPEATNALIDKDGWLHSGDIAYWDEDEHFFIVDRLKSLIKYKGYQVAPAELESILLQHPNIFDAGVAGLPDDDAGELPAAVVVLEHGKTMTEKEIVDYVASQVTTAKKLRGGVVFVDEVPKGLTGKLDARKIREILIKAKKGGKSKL
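Purified P. pyralis luciferase, 10 nM final, with Km-level 10 uM D-luciferin and 10 uM ATP in 50 mM Tris acetate pH 7.5, 10 mM Mg acetate, 0.01% Tween-20, 0.05% BSA; 6-point qHTS titration about 60 µM downward; luminescence read.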
NPC1 prom act – qHTS Assay for NPC1 Promoter Activators; Potency, µM (doses to about 9.22 µM), usual class: activators; Huh7 NPC1 promoter luciferase reporter, 24 h; actives 2.4% (n = 320,000); note: nearly all actives have a fitted effect of over 60% in size
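Stably transfected Huh7 (NPC1 promoter→luciferase), 1500 cells/well in Opti-MEM + 10% FBS, 2 h settle, then compound 24 h at 37 °C. Luminescence after 10 min with Amplite reagent.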
Rab9 promoter act – qHTS Assay for Rab9 Promoter Activators; Potency, µM (highest dose often 9.22 µM), most hits filed as activators; Huh7 Rab9 promoter-luciferase reporter, luminescence, 24 h; AID 485297, 2010; actives 2.8% (n = 320,000); note: nearly all actives have a fitted effect of over 60% in size
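Huh7 reporter line, Rab9 promoter upstream of luciferase. Compound exposure 24 h at 37 °C in reduced-serum medium with 10% FBS. Read-out: luminescence.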
ELG1 genotox – qHTS screen for small molecules that induce genotoxicity in human embryonic kidney (HEK293T) cells expressing luciferase-tagged ELG1 | actives 1.3% (n = 330,000) | HEK293T ELG1-luciferase reporter, luminescence, 16 h | Potency, µM (highest dose often 46 µM), most hits filed as activators; note: nearly all actives have a fitted effect of over 60% in size
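Genotoxicity was scored as increased ELG1-luciferase reporter signal, measured by ONE-Glo luminescence (30 min, room temperature). Compound or vehicle exposure of the HEK293T reporter cells lasted 16 hr at 37°C.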
ELG1 repair inh – qHTS screen for small molecules that inhibit ELG1-dependent DNA repair in human embryonic kidney (HEK293T) cells expressing luciferase-tagged ELG1 | HEK293T ELG1-luciferase reporter, luminescence, 16 h; DNA damage induced by 5-fluorouridine | Potency, µM (top dose mostly 46.1 µM), actives largely listed as inhibitors | actives 2.3% (n = 330,000) | AID 504467, 2011; note: nearly all actives have a fitted effect of over 55% in size
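5-Fluorouridine DNA damage + compound/DMSO, 2,000 cells/well, 16 h, 37 °C/5% CO2. ONE-Glo, 30 min RT, luminescence. Readout = decrease in reporter signal.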
SMN2 splice enh – qHTS Assay for Enhancers of SMN2 Splice Variant Expression | AID 1458, 2008 | HEK293 SMN2-luciferase splicing reporter, luminescence, 30-36 h | Potency, µM (titrated, usually from 46.1 µM), usual class: activators | actives 2.8% (n = 210,000); note: nearly all actives have a fitted effect of over 55% in size
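qHTS luciferase splicing reporter: luminescence rises when SMN2 exon 7 is included in transfected HEK293 cells. Compound exposure lasted 30-36 h at 37C, with 4.5 mM final sodium butyrate as control, followed by a ONE-Glo read.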
Hits are given with their value; – = inactive; ? = inconclusive; · = no result shown; [ ] = another dose, or the depositor's remark. Only some compounds are listed: those with a hit (about 9.2% of all), similar ones and a draw of the others. Calls come from the whole dose curve; as a rule, active = well fitted curve in the direction sought with a large enough effect; inconclusive = small, poorly fitted or top-dose-only effect, or another doubt; inactive = no such curve, though single readings can be large; an effect the other way counts as inactive or inconclusive.

SMILES	FLuc counter	NPC1 prom act	Rab9 promoter act	ELG1 genotox	ELG1 repair inh	SMN2 splice enh
COc1ccc(CCNC(=O)c2cc(S(=O)(=O)N3CCC4(CC3)OCCO4)ccc2F)cc1OC	–	–	–	–	9.2µM	–
Nc1nnc(-c2cccnc2)s1	–	–	–	–	?	?
Cc1nc(-c2cccc(NC(=O)c3cccs3)c2)cs1	23.9µM	–	–	–	?	–
CCC(C(=O)NCCC1=CCCCC1)n1nc(C)c2c(C)n(-c3ccccc3)nc2c1=O (configuration not stated)	–	–	–	–	–	·
O=C(CSc1nc(-c2ccccc2)no1)N1CCCCC1	23.9µM	·	·	·	·	–
COc1ccc(/C=N/NC(=O)c2ccc(COc3cccc4cccnc34)cc2)cc1OC	?	–	–	–	?	–
O=C(O)c1ccc(NC(=O)c2ccccc2NC(=O)c2cccc(Br)c2)cc1	11µM	–	–	–	–	·
COc1ccccc1N1CCN(C(=O)c2cc3c(s2)CCC3)CC1	–	–	–	–	–	–
Cn1c(-c2ccc(F)cc2)cnc1SCC(=O)N1CCCc2ccccc21	?	–	–	–	–	–
Nc1ccc(-c2nc3ccccc3s2)cn1	4.8µM	1.3µM	1.6µM	9.2µM	?	·
Cc1ccc(OCC(=O)OCc2cc(=O)n3nc(C4CCCCC4)sc3n2)cc1	–	·	·	·	·	·
COc1cc(C(=O)NC(C)C2CC3CCC2C3)cc(OC)c1OC (configuration not stated)	–	–	–	–	–	·
CCOc1ccc(S(N)(=O)=O)cc1-c1nc2c(C(C)(C)C)nn(C)c2c(=O)[nH]1	–	–	–	–	–	·
Cc1ccc(-c2csc(N=C(N)N)n2)c(C)c1	?	–	–	–	–	·
O=C(O)Cc1ccc(NC(=O)c2cccc(NC(=O)c3ccco3)c2)cc1	16.9µM	–	–	–	–	·
CN1N=C2c3ccccc3CCC2C1c1ccc(Cl)cc1 (configuration not stated)	11µM	?	?	?	?	·
COC(=O)c1cc(C)nc2c1C(=O)C(=O)C=C2N1CCOCC1	–	–	–	–	5.2µM	·
Nc1cccc(CCc2nc3cc4ccccc4cc3[nH]2)c1	19µM	–	1.6µM	18µM	?	5.6µM
O=C1CCCC(O)=C1N=Nc1cccc(C(=O)O)c1	8.5µM	3.5µM	2.2µM	?	?	?
COc1ccc(NS(=O)(=O)c2ccc3c(c2)OCCO3)cc1OC	–	–	–	–	2.31µM	·
O=C(CSc1ccc(-c2ccc(F)cc2)nn1)N1CCCCC1	?	–	–	–	?	–
Cc1ccc(/C=N/Nc2cc(C)nc(NCc3ccccc3)n2)cc1	10.7µM	–	–	–	–	·
COC(=O)c1ccc(-c2noc(CN(C)CC3CCCCO3)n2)cc1 (configuration not stated)	–	–	–	–	?	10µM
Cc1ccc(C)c(Nc2cc(C)nc3ncnn23)c1	–	?	0.1µM	–	?	·
O=C(CSc1nnc(NC(=O)C2CC2)s1)Nc1cccc(F)c1	?	–	–	–	–	·
SMILES	FLuc counter	NPC1 prom act	Rab9 promoter act	ELG1 genotox	ELG1 repair inh	SMN2 splice enh
O=C(COc1ccc(Cl)cc1Cl)Nc1ccc(Cl)cn1	0.301µM	0.447µM	?	1.16µM	?	11.2µM
CCNC(=O)NC(=O)C(C)Oc1ccc(Br)cc1Br (configuration not stated)	17µM	–	–	?	–	?
Cc1nc(SCc2nc3ccccc3[nH]2)c2oc3ccccc3c2n1	?	–	–	–	18µM	–
CC(=O)Nc1cccc(NC(=O)CSc2nc(C3CC3)nc3ccccc23)c1	–	–	–	–	18.3µM	·
COCCn1c(CN2CCc3ccccc3C2)nc2c1c(=O)n(C)c(=O)n2C	–	–	–	–	6.51µM	–
c1ccc(-c2nccnc2-c2ccccc2)cc1	–	–	–	–	–	·
CN(C)S(=O)(=O)c1ccc(C(=O)NCc2nnc(SCC(=O)N3CCCC3)o2)cc1	–	–	–	–	–	·
Cc1cc(C(=O)N/N=C\c2cc(C(C)(C)C)ccc2O)n[nH]1	23.9µM	–	–	?	–	·
CCCOc1ccc(N2C(=O)C/C(=C\c3ccccc3)C2=O)cc1	–	–	–	–	–	·
COc1cccc(N2CC(C(=O)Nc3nnc(SCC(=O)N4CCCC4)s3)CC2=O)c1 (configuration not stated)	–	–	–	–	–	·
COc1ccc(NC(=O)NC2CCCc3ccccc32)cc1 (configuration not stated)	–	–	–	–	–	·
CCn1nc(C)cc1C(=O)N1CCc2c([nH]c3ccccc23)C1c1cc(F)ccc1F (configuration not stated)	21µM	?	?	?	?	·
c1cncc(-c2nc3c(ccc4ccccc43)[nH]2)c1	11µM	?	?	–	?	–
CCCC(=O)Oc1ccc(-c2nccc(C(OC)OC)n2)cc1	13µM	–	?	–	?	–
c1ccc(Nc2nc(NCC3CCCO3)c3ccccc3n2)cc1 (configuration not stated)	?	–	–	–	?	–
Cc1cccc(Cn2c(C)c(CNC3CCCCC3)c(C(=O)O)c2C)c1	–	·	·	·	·	–
N#Cc1ccc(NC(=S)NCCN2CCOCC2)cc1	–	–	–	–	–	–
COC(=O)c1cnn(-c2ccc(F)cc2F)c1/C=N/NC(N)=S	–	–	–	–	13µM	·
CCNC(=O)COC(=O)c1cc(-c2ccc(OC)cc2)nc2ccccc12	5.4µM	–	–	–	–	–
CCOC(=O)c1ccc(Nc2ncnc3c2cnn3-c2cccc(Cl)c2)cc1	–	·	·	·	·	·
COc1cc(NC(=S)NC(=O)c2ccco2)ccc1NC(=O)C(C)C	?	–	–	–	?	–
OCc1cn(-c2ccccc2)nc1-c1ccc(Br)cc1	17µM	?	?	?	?	·
CC(=O)c1cccc(NC(=O)CSc2nc(C3CC3)nc3ccccc23)c1	–	–	–	–	–	·
CC(=O)CSc1ccc(-c2nc3ccccc3[nH]2)cn1	4.3µM	0.56µM	0.71µM	?	?	·
Cc1ccc(Cn2ccc(NC(=O)c3nn(C)cc3Cl)n2)cc1	21µM	?	?	–	?	–
c1cncc(-c2nc(-c3ccc4c(c3)OCCO4)cs2)c1	1.7µM	0.89µM	0.56µM	?	?	·
Cc1ccc(/C=N/NC(=O)c2ccc3ccccc3c2)s1	27µM	–	–	?	–	·
O=[N+]([O-])c1ccc(O)c(/C=N/Nc2ccc(Cl)nn2)c1	?	3.16µM	–[1.84 µM]	–	?	–
